Screening data (PubChem)
NR3A LBD binder = modulators (binders) of human NR3A ligand-binding domain; NR3A LBD differential scanning fluorimetry, Tm shift; 0% = protein alone, 100% = glycine-bound protein; Tm shift relative to glycine control, % at 25 µM; hit rate 2.5% among 340,000; AID 1259313;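 active means melting temperature shift of at least 10% of the positive control shift, at one fixed dose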
Mdm2-MdmX inh = human Mdm2/MdmX binding inhibition; O15151+Q00987; AID 485346; hit rate 3% among 330,000; inhibition, % at 8 µM; SaOS-2 split-luciferase Mdm2/MdmX complementation, luminescence;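 active means inhibition of at least 50% at 8 µM in the primary screen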
SKKanGAS inh = inhibitors of SKKanGAS S. pyogenes growth in kanamycin (SK-promoter or general growth effect); BacTiter-Glo, 6 h; inhibition, % at 7.5 µM; hit rate 1.3% among 300,000;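 active means mean replicate score, as percent of positive control median, at least 50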;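 further: strain carries kanamycin resistance gene driven by streptokinase promoter and grows in 40 µg/ml kanamycin; loss of luminescence reflects streptokinase promoter inhibition or plain growth inhibition; 0% = median of DMSO wells and 100% = positive control at its reference dose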
Beta cell apopt = beta cell apoptosis inhibition; INS-1E cytokine-induced death, ATP luminescence, 48 h; percent of positive-control rescue, neutral wells zero; protection from apoptosis, % (no concentration beside the values); hit rate 0.8% among 300,000;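 active means Every replicate reaches about 75%, or at least half do and their mean reaches it too, limit read from the data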;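 further: 0% = cytokine-treated negative control wells and 100% = positive control rescue; higher means more ATP so stronger rescue from cytokine killing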
CSC inhib = blocks cancer stem cells | cancer stem cell-like cells viability, luminescence | inhibition, % at 7.5 µM | hit rate 1.1% among 300,000 | AID 2717; in the data active means inhibition above about 75%; tested in HMLE shEcad cells
MPTP inh = inhibitors of mitochondrial permeability transition pore | isolated mouse mitochondria, Ca2+ swelling absorbance, 30 min | inhibition, % at 10 µM | hit rate 1.4% among 360,000 | AID 602449;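 active means inhibition of 50% or more, scaled per plate between neutral and stimulator controls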;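 further: 0% = DMSO wells given calcium and 100% = 1 mM EGTA wells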
Starred values were filed as active, the others as inactive; · = no result shown. Sampled rows, rich in hits. Any-hit rate of the full collection: about 6.9%.

SMILES	NR3A LBD binder	Mdm2-MdmX inh	SKKanGAS inh	Beta cell apopt	CSC inhib	MPTP inh
NNC(=O)COc1ccc2oc3c(c2c1)CCCC3	-1	1	1	-3	·	0
Cc1onc(-c2c(Cl)cccc2Cl)c1C(=O)NC1C(=O)N2C1SC(C)(C)C2C(=O)O (stereo not drawn)	-2	-7	79*	-10	-17	-1
CC(C)CC(=O)NC(=S)Nc1ccccc1C(F)(F)F	0	13	8	-4	1	0
CCNC(=S)N/N=C/c1c(C)nn(-c2cccc(Cl)c2)c1Cl	7	13	-16	0	-5	0
O=C(O)c1cccc2c1C(=O)c1ccc(-c3ccc(F)cc3OCc3ccccc3)cc1S2(=O)=O	13*	7	·	0	2	2
O=C(c1cccs1)N1C[C@H](O)[C@@H](n2cc(C3CC3)nn2)C[C@@H]1c1ccccc1	·	·	·	·	·	-1
CCCCNC(=O)C(=O)N/N=C/c1ccc(OCC(=O)Nc2cccc(OC)c2)c(OC)c1	11*	-3	3	-5	·	14
O=C(Nc1nccs1)c1c(O)c2cccc3c2n(c1=O)CCC3	·	49	100*	9	·	·
COc1cc2sc(-c3ccccc3OC)c(-c3ccc(O)cc3)c2cc1OC	-2	27	·	-10	80*	1
CCCCCn1ccc(=N)cc1	11*	12	-2	72	6	0
COc1cc2c(cc1NC(=O)Cc1ccc(C)cc1)oc1ccccc12	-1	-92	13	2	10	6
COc1c(N2CCN(C(=S)NCc3ccccc3)C(C)C2)c(F)cc2c(=O)c(C(=O)O)cn(C3CC3)c12 (stereo not drawn)	-5	4	106*	31	·	-8
CC(=O)Nc1ccc(NC(=O)CN2CCN(c3cccc(C(F)(F)F)c3)CC2)cc1	-1	19	-9	1	-6	2
CC(=O)OCC1=C(C(=O)O)N2C(=O)C(NC(=O)CCn3nc(C(F)(F)F)c(Br)c3C3CC3)C2SC1 (stereo not drawn)	-1	16	110*	-7	0	20
C=C1CCC2C(C)(C)[C@H](O)CC[C@@]2(C)[C@@H]1COc1cc(=O)oc2ccccc12 (stereo partly drawn)	-11	33	19	-2	30	0
O=C(Nc1ccc(Cl)cc1C(F)(F)F)C(Sc1nnc(-c2cccs2)o1)c1ccccc1 (stereo not drawn)	22*	34	13	-12	52	17
COc1ccc(C(=O)NCc2nnc(SCC(=O)NCc3ccc(F)cc3)o2)cc1	11*	13	-2	-4	1	-1
CC1CN(C(=S)NC2CCCC2)CC(C)O1 (stereo not drawn)	1	13	1	1	-10	1
O=C(c1cccc(S(=O)(=O)N2CCCCCC2)c1)N1CCN(c2ccccc2F)CC1	17*	13	1	0	-3	0
COc1ccc2oc(C(=O)OCC(=O)Nc3cc(S(=O)(=O)N4CCOCC4)ccc3OC)c(C)c2c1	-2	42	1	2	-11	0
CCC(=O)Nc1cc(OC)c(NC(=S)Nc2ccccc2CC)cc1OC	·	·	·	·	·	0
CC(=O)N=c1sccn1CC(O)c1ccc(Br)cc1 (stereo not drawn)	0	-1	2	·	-14	-2
COc1ccc(NC(=O)c2cccc(F)c2)cc1Cl	10*	-55	7	2	15	-2
CCOc1ccc2nc(NC(=O)CSC3=NCCS3)sc2c1	18*	29	-3	-6	·	-1
CSCC[C@H](NC(=O)c1nn(C)c(=O)c2ccccc12)c1nc2ccccc2[nH]1	2	16	74*	-7	0	1
CN(Cc1ccccc1)c1ccc(C(CC(N)=O)NC(=O)c2ccc(Br)cc2)cc1[N+](=O)[O-] (stereo not drawn)	-3	19	41	-55	21	-1
COc1ccc(C(C)C)cc1S(=O)(=O)N1CCC(C(=O)NCC2CCCO2)CC1 (stereo not drawn)	11*	15	-2	4	-33	0
Cc1cccc(OC(C)C(=O)Nc2nc(-c3ccncc3)cs2)c1 (stereo not drawn)	1	11	·	·	·	0
N#Cc1ccc(NC(=S)NC(=O)C2CC2)cc1	·	·	·	·	·	0
COC(=O)CN(c1nc(C)c(Br)c(OC)n1)S(=O)(=O)c1ccccc1	-3	6	11	·	-2	1
